Source: PubChem BioAssay (NCI)
This is part of a sample that, as a whole, favours compounds with a hit. Of some 79,000 tested, about 15% had one in any assay. Values without a mark were called inactive. Active and inactive are the calls of the source. Rule as the data show it: active = growth inhibition above about 70%; inactive = the rest.

Assay: NCI Yeast Anticancer Drug Screen. Data for the rad52 strain (AID 147);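 also: 0% = growth of vehicle-treated control cultures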
Conditions: S. cerevisiae rad52 mutant growth inhibition, active compounds read high
Procedure: Growth inhibition of yeast strains with defined genetic alterations is measured as a screen for potential anti-cancer activity. Selected strains with alterations in DNA damage repair or cell cycle control were exposed to compounds and growth inhibition was measured relative to vehicle treated controls. The strain used in this assay is rad52

SMILES	growth inhibition (at 1.2 µM)	growth inhibition (at 3.7 µM)	growth inhibition (at 11.0 µM)	growth inhibition (at 33.0 µM)	growth inhibition (at 100.0 µM)
O=C1C=CC(=Nc2cccc3c2-c2ccccc2C3=O)O1	3%	16%	67%	97% (active)	98% (active)
NC(=O)NC1C(c2ccccc2)=C1c1ccccc1	37%	58%	71% (active)	94% (active)	95% (active)
COc1ccc(N=c2cc(-c3ccccc3)oc3ccccc23)cc1	1%	2%	1%	-1%	-3%
CCCCS/C(=C(/C#N)C(N)=O)c1cc2c([nH]1)CCCC2	24%	26%	33%	40%	72% (active)
CNC(=O)OCc1c(COC(=O)NC)c(C)n(-c2ccc(Br)cc2)c1C	-7%	-6%	-8%	6%	87% (active)
CCN1CCC(O)(c2ccc(Oc3ccc(C)cc3)cc2)C(C(=O)c2ccc(Oc3ccc(C)cc3)cc2)C1 (stereo not given)	-28%	-32%	96% (active)	95% (active)	93% (active)
O=[N+]([O-])c1cccc2nc3ccccc3c(NCCCN3CCCCC3)c12	89% (active)	95% (active)	96% (active)	97% (active)	98% (active)
O=c1cccccc1[O-].O=c1cccccc1[O-].O=c1cccccc1[O-].[Eu+3]	2%	3%	32%	97% (active)	97% (active)
